# ALOX12 inh: blocks human arachidonate 12S-lipoxygenase; actives 1.1% (n = 580,000); Potency, µM (highest dose often 108 µM), actives largely listed as inhibitors; P18054; purified 12hLO, xylenol orange hydroperoxide absorbance; AID 1671190
#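 Purified human 12hLO at 150 nM in 25 mM Hepes, 0.01% Triton X-100, pH 7.0, preincubated 15 min at room temperature with compound. Reaction started with 40 uM arachidonic acid, 30 min at room temperature. Hydroperoxide measured by Fe-xylenol orange, 573/405 nm absorbance ratio.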
# G9a block: blocks human histone lysine methyltransferase G9a | G9a H3K9 monomethylation, AlphaScreen, 2 h | Potency, µM (top dose mostly 102 µM), hits mostly inhibitors | actives 8.8% (n = 350,000) | AID 504332; further: nearly all actives have a fitted effect of over 75% in size
# Target sequence (Q96KQ7 913-1193 limits assumed): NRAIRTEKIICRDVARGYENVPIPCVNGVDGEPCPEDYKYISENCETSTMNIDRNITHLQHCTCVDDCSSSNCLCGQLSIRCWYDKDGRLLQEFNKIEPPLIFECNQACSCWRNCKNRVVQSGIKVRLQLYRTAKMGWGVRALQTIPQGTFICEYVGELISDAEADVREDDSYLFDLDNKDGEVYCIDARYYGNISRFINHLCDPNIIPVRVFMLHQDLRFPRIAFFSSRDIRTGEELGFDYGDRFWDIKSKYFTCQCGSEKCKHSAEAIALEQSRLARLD
#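 Chemiluminescent proximity detection of H3K9 monomethylation, read after 10 min bead incubation in the dark. Reaction: 20 nM G9a, 500 nM biotin-H3K9 peptide, 20 uM SAM cofactor, 2 h, room temperature, following 15 min enzyme-compound preincubation.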
# VDR inhibitor: blocks the human vitamin D receptor; VDR-SRC2-3 peptide fluorescence polarization, 2 h; Potency, µM, most hits filed as inhibitors; actives 0.93% (n = 400,000)
# Target sequence (P11473 whole entry, looked up): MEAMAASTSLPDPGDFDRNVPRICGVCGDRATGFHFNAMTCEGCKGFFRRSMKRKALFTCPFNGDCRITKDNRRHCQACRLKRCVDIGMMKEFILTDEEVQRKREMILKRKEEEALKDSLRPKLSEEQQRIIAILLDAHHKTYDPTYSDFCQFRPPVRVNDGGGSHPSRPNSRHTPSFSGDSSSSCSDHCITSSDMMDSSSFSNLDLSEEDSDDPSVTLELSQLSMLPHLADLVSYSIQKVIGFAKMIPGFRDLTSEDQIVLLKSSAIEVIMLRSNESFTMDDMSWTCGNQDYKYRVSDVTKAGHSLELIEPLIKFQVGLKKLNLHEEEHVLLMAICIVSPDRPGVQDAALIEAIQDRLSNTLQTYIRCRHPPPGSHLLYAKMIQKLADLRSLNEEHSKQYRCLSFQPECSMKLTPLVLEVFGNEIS
#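 Two reagent solutions held at 4 deg C in the dark were dispensed, compounds pinned at 23 nl, and the mixture incubated 2 h at room temperature. Read-out: fluorescence polarization of VDR–SRC2-3 peptide binding.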
# Sfp PPTase inh: Sfp phosphopantetheinyl transferase inhibition; Q9F4F7; Biochemical Sfp PPTase activity, qHTS; Potency, µM, actives largely listed as inhibitors; actives 3.5% (n = 310,000);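 further: the enzyme is Sfp with the accession as filed and its product quenches rhodamine fluorescence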
#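 Sfp 15 nM + cpd, 15 min RT; start w/ rhodamine-CoA 5 uM, BHQ-2-YbbR 12.5 uM (final); 50 mM Hepes pH 7.6, 10 mM MgCl2, 0.01% NP-40, 0.01% BSA; read 525/598 nm at 0 and 30 min.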
# Glioma ERSR ind: induces the endoplasmic reticulum stress response in human glioma cells | U87-MG GRP78 promoter luciferase reporter, 16 h | Potency, µM, most hits filed as activators | actives 0.02% (n = 420,000) | AID 602332; further: series mostly up to about 76 µM; nearly all actives have a fitted effect of over 35% in size
#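 Stably transfected U87-MG glioma cells carrying a GRP78-based luciferase sensor; 16 h compound incubation. Luminescence end-point read 10 min after Bright-Glo addition at room temperature.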
# Hits are given with their value; n = inactive; u = inconclusive; x = no result given; [ ] = dose if it differs, or a comment. This excerpt belongs to a sample that is enriched for hits. The call rests on the fitted dose curve; in most records, active means well fitted curve in the direction sought with a large enough effect; inconclusive means small, poorly fitted or top-dose-only effect, or another doubt; inactive means no such curve, though single readings can be large; an effect the other way counts as inactive or inconclusive.
SMILES,ALOX12 inh,G9a block,VDR inhibitor,Sfp PPTase inh,Glioma ERSR ind
COCC(C)NS(=O)(=O)c1ccc(C)cc1C (centres undefined),n,x,x,x,x
S=c1[nH]nc(C2CCCCC2)n1/N=C/c1ccccc1Cl,u,2.24µM,n,63.1µM,n
CCn1nc(C(=O)OCc2nc(-c3ccccc3)no2)c2ccccc2c1=O,n,x,x,x,x
O=C(O)c1ccc(NC(=S)NC(=O)c2ccc3ccccc3c2)cc1,u,x,n,n,u
Cc1ccc(OCCCCNC(C)c2ccccc2)c(C)c1 (centres undefined),4.5µM,11µM,n,n,n
CCCOc1ccc(OCCOCCNCc2ccccc2)cc1,u,32µM,n,n,n
Cc1ccc(CNC(=O)c2cc(-c3ccc(C)o3)nc3ccccc23)cc1,3.2µM,x,x,x,x
Cc1ccc(C)c(C(NC(=O)C2CCCCC2)c2cccnc2)c1 (centres undefined),n,x,x,x,x
O=C(Nc1ccc(F)cc1)c1nc[nH]c1C(=O)Nc1ccc([N+](=O)[O-])cc1,n,n,n,n,n
CN(Cc1ccsc1)C(=O)CC1C=CCC1 (centres undefined),n,x,x,x,x
CSCCOC(=O)c1[nH]c2c(c1C)C(=O)CC(c1ccco1)C2 (centres undefined),n,22µM,n,45µM,n
O=C(CCc1ncc(-c2c(F)cccc2F)o1)Nc1ccccc1F,n,x,x,x,x
CC1Cc2cc(/C(O)=C3/C(=O)C(=O)N(CCCn4ccnc4)C3c3ccc(F)cc3)ccc2O1 (centres undefined),n,45µM,n,n,n
CC(C)c1nnc2sc(/C=C/c3ccc4c(c3)OCO4)nn12,n,x,x,x,x
O=C(Cc1cccc(C(F)(F)F)c1)N1CCCc2ncc(C(=O)N3CCCC[C@@H]3Cc3ccccc3)cc21,n,x,x,x,x
COc1ccc(CNC(=O)C(=O)c2c[nH]c3ccccc23)cc1,n,x,x,x,x
O=C(O)c1cccc(-n2cccc2/C=C2/NC(=O)N(Cc3ccccc3F)C2=O)c1,u,45µM,n,50µM,n
CCOC(=O)C(Cc1ccnc2ccccc12)=NO,n,x,n,x,n
Cc1ccc(S(=O)(=O)Nc2nc3ccccc3nc2Nc2ccc3c(c2)OCO3)c(C)c1,n,x,x,x,x
CC/C(=N/Nc1ccccc1)c1cnnc(-c2ccccc2)n1,u,7.1µM,n,n,n
COc1ccccc1C1CC(c2c(-c3ccccc3)c3cc(Cl)ccc3[nH]c2=O)=NN1S(C)(=O)=O (centres undefined),n,u,n,n,n
N#C/C(=C\c1ccc(N2CCOCC2)o1)C(=O)Nc1ccc(O)cc1,n,40µM,n,n,n
Cc1cc(N2CCN(c3ccccc3Cl)CC2)n2cc(-c3ccccc3)nc2n1,n,50µM,n,u,n
c1ccc2c(NC(C3CC3)C3CC3)nc(-c3ccncc3)nc2c1,n,x,x,x,x
O=C(CSc1nnc(-c2cccnc2)n1Cc1ccco1)c1ccc(Br)cc1,n,n,n,n,n
SMILES,ALOX12 inh,G9a block,VDR inhibitor,Sfp PPTase inh,Glioma ERSR ind
CCOC(=O)c1sc2nc(CSc3ccccc3)nc(N3CCCN(C)CC3)c2c1C,5.62µM,44.7µM,n,50.1µM,n
CC(C)(C)c1ccc(S(=O)(=O)Nc2ccccn2)cc1,n,x,n,n,n
Nc1nc2c(s1)C(c1cccc(Cl)c1Cl)CC(=O)N2 (centres undefined),20µM,x,x,x,x
O=C(NCc1ccc(OCC(F)(F)F)cc1)c1ccc(S(=O)(=O)N2CCOCC2)cc1,n,x,x,x,x
Cc1ccc(NC(=O)N2CCN(C(=O)c3ccco3)CC2)cc1Cl,n,n,n,n,n
COc1ccc(NC(=O)c2ncoc2-c2cccc(OC)c2)cc1,n,x,x,x,x
Cc1noc(C)c1C(=O)Nc1sc2c(c1C(N)=O)CCCCC2,n,u,n,45µM,n
Cc1ccc(C(=O)NC(=S)N2CC(C)OC(C)C2)cc1[N+](=O)[O-] (centres undefined),n,40µM,n,n,n
Cc1ccc(CN(C(=O)CC23CC4CC(CC(O)(C4)C2)C3)C2CC2)o1,n,x,x,x,x
OCc1cn(-c2ccccc2)nn1,n,n,n,n,n
COc1ccc(Br)cc1S(=O)(=O)NNC(=O)c1c(C)nc2ccccn12,n,79µM,n,n,n
O=C(O)CN1C(=O)/C(=C\c2cc(Br)ccc2OCc2ccccc2Cl)SC1=S,u,14.1µM,u,u,n
COCCCNC(=O)N1CCCC(COc2ccccc2C(=O)N2CCCCC2)C1 (centres undefined),n,x,x,x,x
COC(=O)c1c(N)n(-c2ccc(OC)c(OC)c2)c2nc3ccccc3nc12,n,n,n,x,n
COc1ccccc1-n1c(-c2ccccc2)cn2c3c(=O)[nH]c(=O)n(C)c3nc12,n,x,x,x,x
COCCNC(=S)NN=C1CCCCC1,n,3.16µM,n,39.8µM,n
N#CC1=C(S)N(c2ccccc2)C(c2ccc(-c3ccccc3Cl)o2)NC1=O (centres undefined),u,u,40µM,40µM,n
C=CCn1c(SCc2nc3sc(C(=O)O)c(C)c3c(=O)[nH]2)nnc1-c1ccccc1,n,u,n,n,n
Oc1ccccc1C=Nc1ccc(Cl)cc1C(F)(F)F,n,x,x,x,x
O=c1oc2ccccc2c(N2CCN(c3ccccc3F)CC2)c1CN1CCCC1,n,n,n,x,n
Cc1c(N2C(=O)/C(=C/C3CC=CCC3)SC2=S)c(=O)n(-c2ccccc2)n1C (centres undefined),n,n[12.7 µM],u,45µM,u
O=C(OC1CCCCC1)c1ccc2c(c1)C1C=CCC1C(C(=O)O)N2 (centres undefined),x,u,x,n,x
CCN1c2ccccc2NC2C1C(C(C)=O)C(=O)N2c1ccc(Cl)cc1 (centres undefined),u,45µM,n,n,n
CC(=O)N(CCC(Cc1ccccc1)c1ccco1)Cc1ccco1 (centres undefined),u,u,u,45µM,n
Cc1cc(C)c(S(=O)(=O)/N=C2\C=C(Nc3ccc(C(=O)O)cc3)C(=O)c3ccccc32)c(C)c1,n,10µM,u,50µM,n
SMILES,ALOX12 inh,G9a block,VDR inhibitor,Sfp PPTase inh,Glioma ERSR ind
C=CCn1c(=O)c2c(nc(-c3ccc(S(=O)(=O)O)cc3)n2C)n(C)c1=O,u,11.9µM,n,n,n
Cn1cc(S(=O)(=O)N2CCC(C(=O)Nc3cccc(Br)c3)CC2)cc1C(N)=O,n,x,x,x,x
N#CC1=C(N)Oc2cc(O)ccc2C1c1ccncc1 (centres undefined),n,u,n,n,n
CCN(CCNC(=O)CN1CCN(Cc2ccc(Cl)cc2)C1=O)c1ccccc1,n,11µM,n,n,n
COc1ccc(C(=O)C=Cc2ccc(OCc3ccccc3)c(OC)c2)cc1OC,n,x,x,x,n
CCOC(=O)C1CCN(C(=O)CCC(=O)N2CCN(c3cccc(Cl)c3)CC2)CC1,n,x,x,x,x
O=C(c1cccc(Cl)c1Cl)N(Cc1ccco1)Cc1cccs1,x,x,79µM,x,n
CCOC(=O)C1=C(N)Oc2ccc3ccccc3c2C1c1ccc(O)cc1 (centres undefined),u,u,n,n,n
OCCNc1ncnc2c1c(-c1ccccc1)c(-c1ccccc1)n2Cc1ccco1,u,18µM,n,n,n
COc1ccc(C)cc1NC(=O)N1CCC(OC2CCN(Cc3ccccc3)CC2)CC1,n,x,x,x,x
COc1cc(C2C(=O)N(C3CCCC3)CC(=O)N2Cc2ccco2)ccc1OC(C)C (centres undefined),n,79µM,n,n,n
O=C(CSc1ccc(Cl)cc1)NCc1ccco1,n,x,n,89µM,n
